Compounds without any hit were thinned out: in the full panel of roughly 83,000, 20% have a hit.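 Each cell line was grown in a 96-well plate and treated with one concentration of compound for 48 hours. Values below 10 were considered active.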 Values without a mark were called inactive. Calls of active or inactive are those of the source.
Key:
Assay in all cases: NCI-60 one-dose screen, 48 h (100 = growth as untreated, 0 = no growth, -100 = all killed)
Details in all cases: 10 µM unless noted
[1] = system: SK-MEL-2 melanoma
[2] = system: EKVX NSCLC
[3] = system: SN12C renal
[4] = system: UO-31 renal
[5] = system: TK-10 renal
[6] = system: ACHN renal
[7] = system: CAKI-1 renal
[8] = system: A498 renal
[9] = system: CCRF-CEM leukemia
[10] = system: MOLT-4 leukemia
[11] = system: SR leukemia
[12] = system: OVCAR-5 ovarian
[13] = system: OVCAR-4 ovarian
[14] = system: SK-OV-3 ovarian
[15] = system: IGROV1 ovarian
[16] = system: OVCAR-3 ovarian
[17] = system: HS 578T breast
[18] = system: NCI/ADR-RES ovarian
[19] = system: OVCAR-8 ovarian
[20] = system: RPMI-8226 leukemia

SMILES	growth [1]	growth [2]	growth [3]	growth [4]	growth [5]	growth [6]	growth [7]	growth [8]	growth [9]	growth [10]	growth [11]	growth [12]	growth [13]	growth [14]	growth [15]	growth [16]	growth [17]	growth [18]	growth [19]	growth [20]
Cc1cccc2c3c(sc12)C(c1ccc(F)cc1)C(C#N)=C(N)O3 (stereo unspecified)	50.1%	52.6%	25.2%	36.7%	78.8%	24.8%	-0.939% (active)	4.47% (active)	13.8%	12.5%	9.36% (active)	25.9%	60.8%	60.7%	20.6%	3.36% (active)	28.7%	12%	–	–
NCCOc1ncccc1/C=C1\C2C=CC=CC2C2C=CC(F)=CC12 (stereo unspecified)	113%	43.9%	-3.7% (active)	-0.645% (active)	41.7%	-34% (active)	25%	17.2%	3.62% (active)	0.118% (active)	0.916% (active)	31.3%	68.3%	20.1%	29.9%	–	61.5%	27.8%	–	–
O=C1/C(=C/c2ccccc2[N+](=O)[O-])Oc2ccc(O)c(O)c21	43.1%	63.9%	31.1%	28.7%	80.4%	17.7%	15.1%	65.7%	8.79% (active)	18.1%	36.1%	–	47.9%	93.1%	48.5%	35.1%	21.1%	37.6%	25.5%	–
O=C1CCC/C=C\C[C@H]2C=CC(=O)/C2=C/C[C@H](CCc2cccc(C(F)(F)F)c2)O1	-57.2% (active)	-47.6% (active)	-37.9% (active)	-95.5% (active)	-68.9% (active)	-85.1% (active)	12.5%	-79.7% (active)	4.33% (active)	-18.6% (active)	-4.73% (active)	–	12.8%	-34.9% (active)	–	-65.8% (active)	14.3%	–	5.51% (active)	–
O=C(Nc1ccc(Cl)cc1F)c1cc(Cl)ccc1O	-28.3% (active)	5.1% (active)	-11% (active)	-14.6% (active)	15.6%	-1.72% (active)	1.59% (active)	-51.8% (active)	15.8%	-42.4% (active)	-21.2% (active)	19.7%	17.9%	9.05% (active)	8.98% (active)	–	-13.9% (active)	3.01% (active)	–	–
CN(C)CCS(=O)(=O)Nc1cc(-c2ccc3ncc(C#N)c(Nc4ccc(F)c(Cl)c4)c3c2)cnc1Cl	-40.4% (active)	-43.5% (active)	0.75% (active)	-55.5% (active)	-35.5% (active)	8.58% (active)	-42.3% (active)	-49.9% (active)	1.06% (active)	-25.9% (active)	-12.5% (active)	-43.8% (active)	-5.26% (active)	-35.1% (active)	-43.3% (active)	-59.8% (active)	-10.5% (active)	63.7%	–	–
N#CC1=C(N)Oc2c(sc3c(Br)cccc23)C1c1ccc(Br)cc1 (stereo unspecified)	8.78% (active)	45.6%	25.8%	36.3%	54.6%	56%	32.8%	23.9%	10.1%	7.14% (active)	4.23% (active)	56.3%	48.9%	36%	–	-8.57% (active)	14.1%	–	–	–
CCCCCCN1C(=O)/C(=c2\sc3n(c2=O)C2C(NN=3)N(CC)C(=O)N2CC)c2ccccc21 (stereo unspecified)	50.1%	65%	19.1%	-2.09% (active)	3.21% (active)	-43% (active)	4.26% (active)	-5.48% (active)	37.8%	49.4%	–	32.4%	-35.5% (active)	54.8%	24.2%	-50.2% (active)	4.83% (active)	–	-22.3% (active)	44.6%
CCOC(=O)CCN(C(=O)Nc1ccccc1)C1CCCCC1	119%	101%	117%	118%	120%	110%	110%	109%	107%	93.8%	129%	–	113%	112%	93.2%	118%	107%	106%	128%	–

From PubChem BioAssay (NCI)
